In all, about 5,500 compounds went through this assay and about 2,000 (36%) were called active. Not shown: some 18% with an inconclusive outcome. No stated cut-off is given here; in the data, active means normalized growth mostly below about 0.91 (no sharp cut-off); inconclusive means no clear call, values can overlap the other calls; inactive means mostly above about 0.92. Some of the results follow.
Assay: chemical genetic growth profiling, strain panel (AID 1159580);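 further: tested at 20 µM; growth read once vehicle control cultures reached saturation at 30 °C; 1 = growth at the plate median or of vehicle wells; lower values mean less growth of the strain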
Settings: growth OD

Measured: normalized growth

N[C@@H](Cc1ccc(O)c(O)c1)C(=O)O
inactive: S. cerevisiae deletion strains, locus YJR075W, strain HOC1, hits give low values 1 | S. cerevisiae deletion strains, locus YKL009W, strain mrt4, hits give low values 0.961 | S. cerevisiae deletion strains, locus YKL068W, hits give low values 0.979 | S. cerevisiae deletion strains, locus YKL085W, strain MDH1 (second series), hits give low values 1 | S. cerevisiae deletion strains, locus YKL085W, strain MDH1, hits give low values 1 | S. cerevisiae deletion strains, locus YKL160W, strain elf1, hits give low values 1.01 | S. cerevisiae deletion strains, locus YKL190W, strain CNB1, hits give low values 0.964 | S. cerevisiae deletion strains, locus YKR001C, strain vps1, hits give low values 1 | S. cerevisiae deletion strains, locus YKR026C, strain gcn3, hits give low values 0.989 | S. cerevisiae deletion strains, locus YKR091W, strain srl3, hits give low values 0.998 | S. cerevisiae deletion strains, locus YLL001W, strain dnm1, hits give low values 0.983 | S. cerevisiae deletion strains, locus YLL026W, hits give low values 0.995 | S. cerevisiae deletion strains, locus YLL041C, strain sdh2, hits give low values 1 | S. cerevisiae deletion strains, locus YLR027C, strain aat2, hits give low values 1.01 | S. cerevisiae deletion strains, locus YLR039C, strain RIC1, hits give low values 0.91 | S. cerevisiae deletion strains, locus YLR058C, strain SHM2, hits give low values 0.996 | S. cerevisiae deletion strains, locus YLR102C, strain apc9, hits give low values 0.991 | S. cerevisiae deletion strains, locus YLR113W, strain HOG1, hits give low values 0.93 | S. cerevisiae deletion strains, locus YLR221C, strain rsa3, hits give low values 0.999 | S. cerevisiae deletion strains, locus YLR258W, strain gsy2, hits give low values 0.985 | S. cerevisiae deletion strains, locus YLR262C, strain YPT6 (second series), hits give low values 1.01 | S. cerevisiae deletion strains, locus YLR262C, strain YPT6, hits give low values 0.898 | S. cerevisiae deletion strains, locus YLR268W, strain sec22, hits give low values 1 | S. cerevisiae deletion strains, locus YLR320W, strain mms22, hits give low values 1.01 | S. cerevisiae deletion strains, locus YLR330W, strain CHS5, hits give low values 0.987 | S. cerevisiae deletion strains, locus YLR342W, strain FKS1 (second series), hits give low values 0.949 | S. cerevisiae deletion strains, locus YLR342W, strain FKS1, hits give low values 1.01 | S. cerevisiae deletion strains, locus YLR357W, strain rsc2, hits give low values 0.975 | S. cerevisiae deletion strains, locus YLR370C, strain arc18, hits give low values 1 | S. cerevisiae deletion strains, locus YLR371W, strain rom2, hits give low values 0.975 | S. cerevisiae deletion strains, locus YLR384C, strain iki3, hits give low values 1 | S. cerevisiae deletion strains, locus YLR418C, strain cdc73, hits give low values 1.04 | S. cerevisiae deletion strains, locus YML016C, strain PPZ1, hits give low values 0.991 | S. cerevisiae deletion strains, locus YML032C, strain rad52, hits give low values 0.991 | S. cerevisiae deletion strains, locus YML120C, strain ndi1, hits give low values 1 | S. cerevisiae deletion strains, locus YML124C, strain tub3, hits give low values 0.996 | S. cerevisiae deletion strains, locus YMR058W, strain fet3, hits give low values 0.993 | S. cerevisiae deletion strains, locus YMR078C, strain ctf18, hits give low values 0.995 | S. cerevisiae deletion strains, locus YMR125W, strain sto1, hits give low values 0.976 | S. cerevisiae deletion strains, locus YMR129W, hits give low values 0.986 | S. cerevisiae deletion strains, locus YMR205C, strain PFK2, hits give low values 0.982 | S. cerevisiae deletion strains, locus YMR223W, strain ubp8, hits give low values 1.01 | S. cerevisiae deletion strains, locus YMR231W, strain pep5, hits give low values 0.992 | S. cerevisiae deletion strains, locus YMR263W, strain SAP30, hits give low values 0.982 | S. cerevisiae deletion strains, locus YMR307W, strain GAS1, hits give low values 0.921 | S. cerevisiae deletion strains, locus YNL067W, strain RPL9B, hits give low values 0.982 | S. cerevisiae deletion strains, locus YNL071W, strain lat1, hits give low values 1.02 | S. cerevisiae deletion strains, locus YNL128W, strain TEP1, hits give low values 0.954 | S. cerevisiae deletion strains, locus YNL153C, strain GIM3, hits give low values 0.991 | S. cerevisiae deletion strains, locus YNL183C, strain NPR1, hits give low values 0.923 | S. cerevisiae deletion strains, locus YNL209W, strain ssb2, hits give low values 1.01 | S. cerevisiae deletion strains, locus YNL233W, strain BNI4, hits give low values 1 | S. cerevisiae deletion strains, locus YNL248C, strain rpa49, hits give low values 0.99 | S. cerevisiae deletion strains, locus YNL250W, strain rad50, hits give low values 0.98 | S. cerevisiae deletion strains, locus YNL271C, strain bni1, hits give low values 0.987 | S. cerevisiae deletion strains, locus YNL298W, strain CLA4, hits give low values 0.995 | S. cerevisiae deletion strains, locus YNL307C, strain MCK1, hits give low values 1 | S. cerevisiae deletion strains, locus YNL322C, strain KRE1 (second series), hits give low values 0.99 | S. cerevisiae deletion strains, locus YNL322C, strain KRE1, hits give low values 0.989 | S. cerevisiae deletion strains, locus YNR049C, strain mso1, hits give low values 1 | S. cerevisiae deletion strains, locus YNR052C, strain pop2, hits give low values 1 | S. cerevisiae deletion strains, locus YOL006C, strain TOP1, hits give low values 0.753 | S. cerevisiae deletion strains, locus YOL012C, strain htz1 0.813 | S. cerevisiae deletion strains, locus YOL147C, strain pex11, hits give low values 1 | S. cerevisiae deletion strains, locus YOR001W, strain rrp6, hits give low values 0.996 | S. cerevisiae deletion strains, locus YOR061W, strain CKA2, hits give low values 0.992 | S. cerevisiae deletion strains, locus YOR069W, strain VPS5, hits give low values 1 | S. cerevisiae deletion strains, locus YOR070C, strain gyp1, hits give low values 0.998 | S. cerevisiae deletion strains, locus YOR080W, strain dia2, hits give low values 0.993 | S. cerevisiae deletion strains, locus YOR083W, strain WHI5, hits give low values 1.01 | S. cerevisiae deletion strains, locus YOR106W, strain vam3, hits give low values 0.996 | S. cerevisiae deletion strains, locus YOR136W, strain idh2, hits give low values 1 | S. cerevisiae deletion strains, locus YOR144C, strain elg1, hits give low values 0.996 | S. cerevisiae deletion strains, locus YOR184W, strain ser1, hits give low values 0.982 | S. cerevisiae deletion strains, locus YOR231W, strain MKK1, hits give low values 0.942 | S. cerevisiae deletion strains, locus YOR265W, strain rbl2, hits give low values 0.998 | S. cerevisiae deletion strains, locus YOR270C, strain vph1, hits give low values 1.02 | S. cerevisiae deletion strains, locus YOR290C, strain snf2, hits give low values 0.933 | S. cerevisiae deletion strains, locus YOR316C, strain cot1, hits give low values 0.995 | S. cerevisiae deletion strains, locus YPL051W, strain arl3, hits give low values 0.994 | S. cerevisiae deletion strains, locus YPL055C, strain LGE1, hits give low values 0.92 | S. cerevisiae deletion strains, locus YPL078C, strain atp4, hits give low values 1.01 | S. cerevisiae deletion strains, locus YPL106C, strain sse1, hits give low values 0.96 | S. cerevisiae deletion strains, locus YPL240C, strain hsp82, hits give low values 0.995 | S. cerevisiae deletion strains, locus YPL241C, strain CIN2, hits give low values 0.987 | S. cerevisiae deletion strains, locus YPL256C, strain CLN2, hits give low values 0.929 | S. cerevisiae deletion strains, locus YPR119W, strain clb2, hits give low values 1 | S. cerevisiae deletion strains, locus YPR141C, strain kar3, hits give low values 0.98 | S. cerevisiae deletion strains, locus YPR163C, strain tif3, hits give low values 1.01 | S. cerevisiae deletion strains, locus YPR167C, strain met16, hits give low values 1.01 | S. cerevisiae deletion strains, strain wtn01, hits give low values 1.01 | S. cerevisiae strains, strain wild type, hits give low values 0.955
